The supplement of paper PMC13380429

How the values were obtained:
[1] = system: Vero E6 infected with SARS-CoV-2; assay: morphology score (similarity to uninfected cells); higher = more like uninfected cells; conditions: 24 h
[2] = system: Vero E6 infected with SARS-CoV-2; assay: SARS-CoV-2 infection rate relative to infected DMSO; higher = more infection, active = 60 or less; conditions: 24 h
[3] = system: Vero E6 infected with SARS-CoV-2; assay: inhibition of SARS-CoV-2 cytopathic effect; higher = more antiviral protection, active = above 15; conditions: 48 h

Compound: CC1(C)C(=O)N(c2ccc(C#N)c(C(F)(F)F)c2)C(=O)N1CCCCO (10 µM)
- morphology score [1]: -0.0623
- SARS-CoV-2 infection rate [2]: 100% (inactive)

Compound: NC(=O)c1ncn([C@@H]2O[C@H](CO)[C@@H](O)[C@H]2O)c1O [mizoribine] (10 µM)
- morphology score [1]: 0.0626
- SARS-CoV-2 infection rate [2]: 112% (inactive)

Compound: CCCCN(CCCC)CCCOC(=O)c1ccc(N)cc1 [butacaine] (10 µM)
- morphology score [1]: 0.206
- SARS-CoV-2 infection rate [2]: 100% (inactive)

Compound: O=C1c2ccccc2C(Cc2ccncc2)(Cc2ccncc2)c2ccccc21 (10 µM)
- morphology score [1]: -0.0398
- SARS-CoV-2 infection rate [2]: 98% (inactive)

Compound: Nc1nc(O)c2nc(Br)n([C@@H]3O[C@@H]4COP(=O)(O)O[C@H]4[C@H]3O)c2n1 [8-bromo-cGMP] (10 µM)
- morphology score [1]: 0.0521
- SARS-CoV-2 infection rate [2]: 97% (inactive)

Compound: CCCCC1C(=O)N(c2ccccc2)N(c2ccccc2)C1=O [phenylbutazone] (10 µM)
- morphology score [1]: 0.209
- SARS-CoV-2 infection rate [2]: 97.5% (inactive)

Compound: O=C(CCCCCCCC(=O)NCCO)NCCO [adelmidrol] (10 µM)
- morphology score [1]: -0.0406
- SARS-CoV-2 infection rate [2]: 105% (inactive)

Compound: C#CCN(C)[C@H](C)Cc1ccccc1 [selegiline] (10 µM)
- morphology score [1]: 0.0406
- SARS-CoV-2 infection rate [2]: 105% (inactive)

Compound: CNc1cc2c(Nc3cccc(Br)c3)ncnc2cn1
- inhibition of SARS-CoV-2 cytopathic effect ([3]; 1 nM): -1.96% (inactive)
- inhibition of SARS-CoV-2 cytopathic effect ([3]; 8.33 nM): -0.58% (inactive)
- inhibition of SARS-CoV-2 cytopathic effect ([3]; 100 nM): -1.36% (inactive)
- inhibition of SARS-CoV-2 cytopathic effect ([3]; 833.33 nM): -4.84% (inactive)
- inhibition of SARS-CoV-2 cytopathic effect ([3]; 10000 nM): -2.22% (inactive)

Compound: CC(CN(C)C)CN1c2ccccc2CCc2ccccc21 (stereo not given) [trimipramine] (10 µM)
- morphology score [1]: 0.451
- SARS-CoV-2 infection rate [2]: 80.5% (inactive)

Compound: Cc1coc2c1C(=O)C(=O)c1c-2ccc2c1CCCC2(C)C [tanshinone-IIA] (10 µM)
- morphology score [1]: 0.159
- SARS-CoV-2 infection rate [2]: 102% (inactive)
